The entries come from a sample that favours hits as a whole.
FXIIa inh – human FXIIa protease inhibitors, primary screen, biochemical, single well. AID 701, 2007. purified human FXIIa, AMC substrate fluorescence, 2 h. Coagulation factor XII (Homo sapiens), P00748. 33,000 tested, 0.2% active. inhibition, % at 10 µM; in the data active = inhibition above about 30%
FXIa single inh – human FXIa protease inhibitors, primary screen, biochemical, single compound per well | purified human FXIa, fluorogenic AMC substrate cleavage | inhibition, % at 10 µM | Coagulation factor XI (Homo sapiens), P03951 | 33,000 tested, 0.3% active;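 active = inhibition above 40% in the primary screen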
Target sequence (P03951 19-387 limits assumed): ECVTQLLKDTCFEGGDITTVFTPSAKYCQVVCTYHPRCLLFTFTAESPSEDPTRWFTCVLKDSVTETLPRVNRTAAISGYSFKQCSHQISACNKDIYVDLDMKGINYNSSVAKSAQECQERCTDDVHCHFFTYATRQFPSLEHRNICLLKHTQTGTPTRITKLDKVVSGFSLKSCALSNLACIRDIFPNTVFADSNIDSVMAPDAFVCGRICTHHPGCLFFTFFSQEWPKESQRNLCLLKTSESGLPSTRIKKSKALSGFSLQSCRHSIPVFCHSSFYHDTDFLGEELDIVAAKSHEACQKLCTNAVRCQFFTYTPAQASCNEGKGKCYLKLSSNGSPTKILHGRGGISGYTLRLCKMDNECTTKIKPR
Target sequence (P03951 388-625 limits assumed): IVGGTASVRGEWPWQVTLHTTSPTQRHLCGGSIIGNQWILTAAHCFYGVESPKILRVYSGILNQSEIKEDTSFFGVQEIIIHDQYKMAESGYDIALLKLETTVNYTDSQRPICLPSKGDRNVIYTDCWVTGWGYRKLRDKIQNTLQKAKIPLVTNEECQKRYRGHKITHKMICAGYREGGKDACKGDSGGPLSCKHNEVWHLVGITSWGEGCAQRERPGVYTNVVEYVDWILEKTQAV
Hits are given with their value; 0 = inactive.

SMILES | FXIIa inh | FXIa single inh
Cc1cc(NC(=O)CSc2nc3ccc(Cl)cc3[nH]2)no1 | 0 | 0
Cc1c(Cl)cccc1NC(=O)C1NC(=O)CC1c1ccccc1 (stereo not drawn) | 0 | 0
CCOc1ccccc1OC(=O)c1ccco1 | 0 | 0
Cc1ccc(C(C(=O)NC2CCCC2)N2CCc3ccccc32)cc1 (stereo not drawn) | 0 | 0
COc1ccc2c(c1)c1ccccc1n2C | 0 | 0
COc1ccc2c(c1)CCc1c(C(=O)NCc3ccc(Cl)cc3)noc1-2 | 81 | 0
CN(C)CCNCc1ccc(OC2CCCC2)cc1 | 0 | 0
COc1cc2c(cc1NC(=S)Nc1cccc(C(F)(F)F)c1)oc1ccccc12 | 0 | 0
Cc1ccc(N2C(=O)CC(Sc3ncn[nH]3)C2=O)cc1C (stereo not drawn) | 0 | 0
CCOc1cccc2cc(C(N)=O)c(=NCc3ccccc3)oc12 | 0 | 52
CCC1CC2CC(NC(C)=O)C1C2 (stereo not drawn) | 0 | 47
CCC(CO)NCc1ccc(OC2CCCC2)cc1 (stereo not drawn) | 0 | 66
Cc1ccc(-n2nnnc2-c2cnoc2-c2cccc(F)c2)cc1 | 0 | 0
CC1(C)CC2CC(C)(CN2C(=O)COC(=O)c2ccc(Cl)c(N)c2)C1 (stereo not drawn) | 0 | 0
COc1ccc(C(=O)N(Cc2ccccc2)Cc2cc3cc4c(cc3[nH]c2=O)OCCO4)cc1 | 0 | 0
CCCC(=O)N(CCc1ccc(OC)cc1)Cc1nc2ccccc2c(=O)[nH]1 | 0 | 0
COc1ccc2c(c1)CCc1c(C(=O)Nc3c(C)nn(Cc4ccccc4)c3C)noc1-2 | 0 | 0
NC(=O)c1ncc(C(F)(F)F)cc1Oc1ccc(C(F)(F)F)cc1 | 0 | 0
O=C(Nc1nc(N2C(=O)c3ccccc3C2=O)n(-c2ccccc2)n1)c1ccc(Cl)cc1 | 0 | 0
COc1ccc2c(=O)cc(-c3ccccc3)n(C)c2c1 | 0 | 105
CCOC(=O)c1c(NS(C)(=O)=O)sc2c1CCC(C)C2 (stereo not drawn) | 0 | 0
O=C(c1ccc(C#CC2(O)CCCCC2)cc1)N1CCN(C(c2ccccc2)c2ccccc2)CC1 | 0 | 0
Cc1cc2nnc(SCC(=O)OC(C)C)n2c2ccccc12 | 0 | 0
CC(=O)N[C@H]1C[C@@H]1c1ccccc1 | 0 | 0
C=CCn1c(SC(C)CC)nc(O)cc1=O (stereo not drawn) | 0 | 0
SMILES | FXIIa inh | FXIa single inh
CCOC(=O)C(C(=O)OCC)C(C(=O)OCC)N1CCOCC1 (stereo not drawn) | 0 | 0
Cc1ccc(-c2cc(-c3ccccc3)c3c(N)c(S(C)(=O)=O)sc3n2)cc1 | 51 | 0
COc1cccc(C(=O)N(Cc2ccccc2)Cc2cc3cc4c(cc3[nH]c2=O)OCCO4)c1 | 0 | 47
CC(C)(C)c1ccc(OCC(O)CSc2ncn[nH]2)cc1 (stereo not drawn) | 0 | 0
COc1ccc(OC)c(C2/C(=C(\O)c3c(C)nc4ccccn34)C(=O)C(=O)N2CCCN(C)C)c1 (stereo not drawn) | 0 | 0
O=c1[nH]c(=O)n(Cc2ccco2)c2c1C(C(F)(F)F)(C(F)(F)F)N=C(Cc1ccccc1)N2 | 0 | 0
O=C(C1CCC1)N(CCc1ccccc1)Cc1nc2ccccc2c(=O)[nH]1 | 34 | 0
O=S(=O)(Cc1ccccc1)N1CCC(c2nc(-c3cccs3)no2)CC1 | 0 | 46
CC(c1nnc(SCC(=O)N2CC(=O)Nc3ccccc32)n1Cc1ccccc1)N(C)C (stereo not drawn) | 0 | 0
CCCC1CCc2c(sc(N)c2C(N)=O)C1 (stereo not drawn) | 0 | 52
O=C(c1cccs1)N1CCN(S(=O)(=O)Cc2ccccc2)CC1 | 0 | 0
Cc1cc(C)c2c(N)c(S(=O)(=O)Cc3ccccc3)sc2n1 | 0 | 0

Screens as filed in PubChem.
